Experimental data as given in the supplement of paper PMC6897291.
Where a name gives a salt, the structure may show the parent alone.

Legend:
[1] = tested on: U-2932; assay: growth inhibition by drug alone (1 - RLU/untreated control) (fraction); higher = stronger inhibition; details: 177Lu-lilotomab satetraxetan 0 ug/ml
Procedure, shortened: (§1)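 With or without 18 h pretreatment by a radiolabelled anti-CD37 antibody conjugate (~600 MBq/mg; 0.5 µg/ml RIVA, 1 µg/ml U-2932), RIVA and U-2932 cells were washed and plated at 3,000 cells/well. Pre-printed compound doses were 10/100 nM for RIVA and 10/1,000 nM for U-2932. Growth inhibition uses RealTime-Glo RLU relative to the untreated no-drug wells. The calculation is 1 − RLU/mean of 48 such wells per plate, with reads daily from day 3 after 1 h at 37°C.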

[2] = tested on: RIVA; assay: as above; details: 177Lu-lilotomab satetraxetan 0 ug/ml
Procedure, shortened: as §1

[3] = tested on: U-2932; assay: growth inhibition by drug plus 177Lu-lilotomab satetraxetan (1 - RLU/untreated control) (fraction); higher = stronger inhibition; details: 177Lu-lilotomab satetraxetan 1 ug/ml
Procedure, shortened: as §1

[4] = tested on: RIVA; assay: as above; details: 177Lu-lilotomab satetraxetan 0.5 ug/ml
Procedure, shortened: as §1

Row | SMILES | growth inhibition by drug alone ([1]; 10 nM, time (day): 3) | growth inhibition by drug alone ([1]; 10 nM, time (day): 4) | growth inhibition by drug alone ([1]; 10 nM, time (day): 5) | growth inhibition by drug alone ([1]; 10 nM, time (day): 6) | growth inhibition by drug alone ([1]; 1000 nM, time (day): 3) | growth inhibition by drug alone ([1]; 1000 nM, time (day): 4) | growth inhibition by drug alone ([1]; 1000 nM, time (day): 5) | growth inhibition by drug alone ([1]; 1000 nM, time (day): 6) | growth inhibition by drug alone ([2]; 10 nM, time (day): 3) | growth inhibition by drug alone ([2]; 10 nM, time (day): 4) | growth inhibition by drug alone ([2]; 10 nM, time (day): 5) | growth inhibition by drug alone ([2]; 10 nM, time (day): 6) | growth inhibition by drug alone ([2]; 100 nM, time (day): 3) | growth inhibition by drug alone ([2]; 100 nM, time (day): 4) | growth inhibition by drug alone ([2]; 100 nM, time (day): 5) | growth inhibition by drug alone ([2]; 100 nM, time (day): 6) | growth inhibition by drug plus 177Lu-lilotomab satetraxetan ([3]; 10 nM, time (day): 3) | growth inhibition by drug plus 177Lu-lilotomab satetraxetan ([3]; 10 nM, time (day): 4) | growth inhibition by drug plus 177Lu-lilotomab satetraxetan ([3]; 10 nM, time (day): 5) | growth inhibition by drug plus 177Lu-lilotomab satetraxetan ([3]; 10 nM, time (day): 6) | growth inhibition by drug plus 177Lu-lilotomab satetraxetan ([3]; 1000 nM, time (day): 3) | growth inhibition by drug plus 177Lu-lilotomab satetraxetan ([3]; 1000 nM, time (day): 4) | growth inhibition by drug plus 177Lu-lilotomab satetraxetan ([3]; 1000 nM, time (day): 5) | growth inhibition by drug plus 177Lu-lilotomab satetraxetan ([3]; 1000 nM, time (day): 6) | growth inhibition by drug plus 177Lu-lilotomab satetraxetan ([4]; 10 nM, time (day): 3) | growth inhibition by drug plus 177Lu-lilotomab satetraxetan ([4]; 10 nM, time (day): 4) | growth inhibition by drug plus 177Lu-lilotomab satetraxetan ([4]; 10 nM, time (day): 5) | growth inhibition by drug plus 177Lu-lilotomab satetraxetan ([4]; 10 nM, time (day): 6) | growth inhibition by drug plus 177Lu-lilotomab satetraxetan ([4]; 100 nM, time (day): 3) | growth inhibition by drug plus 177Lu-lilotomab satetraxetan ([4]; 100 nM, time (day): 4) | growth inhibition by drug plus 177Lu-lilotomab satetraxetan ([4]; 100 nM, time (day): 5) | growth inhibition by drug plus 177Lu-lilotomab satetraxetan ([4]; 100 nM, time (day): 6)
1 | CNC(=O)c1cc(COc2nnc(Nc3ccc(Cl)cc3)c3ccoc23)ccn1 [Telatinib (BAY 57-9352)] | -0.0124 | 0.00544 | -0.0774 | -0.272 | -0.0825 | -0.0325 | -0.0739 | -0.229 | -0.0398 | -0.0876 | -0.128 | -0.281 | -0.214 | -0.207 | -0.212 | -0.315 | -0.0402 | -0.000867 | 0.00308 | 0.0503 | -0.145 | -0.0474 | -0.0515 | 0.00564 | 0.351 | 0.487 | 0.503 | 0.502 | 0.316 | 0.416 | 0.413 | 0.391
2 | CCN(CC)CCOc1ccc(Nc2ncc3cc(-c4c(Cl)cccc4Cl)c(=O)n(C)c3n2)cc1 | 0.107 | 0.071 | 0.00536 | -0.00834 | 0.719 | 0.785 | 0.78 | 0.774 | -0.00347 | 0.00881 | -0.0667 | -0.267 | 0.458 | 0.461 | 0.386 | 0.22 | 0.0115 | 0.0427 | 0.0614 | 0.118 | 0.958 | 0.972 | 0.981 | 0.984 | 0.458 | 0.527 | 0.536 | 0.546 | 0.495 | 0.473 | 0.405 | 0.287
3 | CCCC(CCC)C(=O)O [Valproic acid sodium salt (Sodium valproate)] | 0.135 | 0.0829 | -0.0268 | -0.0189 | -0.0134 | 0.0276 | -0.0122 | -0.131 | -0.0545 | -0.0344 | -0.0932 | -0.3 | 0.0331 | 0.00236 | -0.00506 | -0.0995 | 0.0169 | 0.0448 | 0.0823 | 0.106 | -0.06 | 0.0571 | 0.0167 | 0.0659 | 0.442 | 0.551 | 0.566 | 0.583 | 0.469 | 0.539 | 0.543 | 0.523
